According to the supplement of paper PMC6089552:
About 300 (9.4%) of roughly 3,200 compounds showed activity. The list comes from a sample in which actives are over-represented; it also holds similar structures and randomly drawn compounds.

Tested on: A673/TR/shEF
Experiment: cell viability (LOESS-normalised, relative to median of negative controls) (log2 ratio); higher = more viable cells (less compound effect), active = hit call of the paper (over 3 MAD below the median)
Details: treatment time: 72 h
Summary of the method: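 For three days, A673/TR/shEF Ewing sarcoma cells in 384-well plates (1,500 per well) were treated with library compounds at two or more concentrations or with DMSO controls, after doxycycline had been added or withheld 24 h beforehand to induce EWS-FLI1 shRNA knockdown. Viability was read by CellTiter-Glo luminescence on an Envision reader. The data were LOESS-corrected per plate, divided by the median of negative controls and log2-transformed.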

[1] = 0.25 µM, library screen: screen1, EWS-FLI1 expression: high (no doxycycline)
[2] = 0.25 µM, library screen: screen1, EWS-FLI1 expression: low (doxycycline-induced shRNA knockdown)
[3] = 2.5 µM, library screen: screen1, EWS-FLI1 expression: high (no doxycycline)
[4] = 2.5 µM, library screen: screen1, EWS-FLI1 expression: low (doxycycline-induced shRNA knockdown)
[5] = 0.25 µM, library screen: screen2, EWS-FLI1 expression: high (no doxycycline)
[6] = 0.25 µM, library screen: screen2, EWS-FLI1 expression: low (doxycycline-induced shRNA knockdown)
[7] = 2.5 µM, library screen: screen2, EWS-FLI1 expression: high (no doxycycline)
[8] = 2.5 µM, library screen: screen2, EWS-FLI1 expression: low (doxycycline-induced shRNA knockdown)
[9] = 0.025 µM, library screen: screen1, EWS-FLI1 expression: high (no doxycycline)
[10] = 0.025 µM, library screen: screen1, EWS-FLI1 expression: low (doxycycline-induced shRNA knockdown)
[11] = 25 µM, library screen: screen1, EWS-FLI1 expression: high (no doxycycline)
[12] = 25 µM, library screen: screen1, EWS-FLI1 expression: low (doxycycline-induced shRNA knockdown)
[13] = 0.103 µM, library screen: screen3, EWS-FLI1 expression: high (no doxycycline)
[14] = 0.103 µM, library screen: screen3, EWS-FLI1 expression: low (doxycycline-induced shRNA knockdown)
[15] = 0.308 µM, library screen: screen3, EWS-FLI1 expression: high (no doxycycline)
[16] = 0.308 µM, library screen: screen3, EWS-FLI1 expression: low (doxycycline-induced shRNA knockdown)
[17] = 0.926 µM, library screen: screen3, EWS-FLI1 expression: high (no doxycycline)
[18] = 0.926 µM, library screen: screen3, EWS-FLI1 expression: low (doxycycline-induced shRNA knockdown)
[19] = 2.8 µM, library screen: screen3, EWS-FLI1 expression: high (no doxycycline)
[20] = 2.8 µM, library screen: screen3, EWS-FLI1 expression: low (doxycycline-induced shRNA knockdown)
[21] = 8.3 µM, library screen: screen3, EWS-FLI1 expression: high (no doxycycline)
[22] = 8.3 µM, library screen: screen3, EWS-FLI1 expression: low (doxycycline-induced shRNA knockdown)
[23] = 25 µM, library screen: screen3, EWS-FLI1 expression: high (no doxycycline)
[24] = 25 µM, library screen: screen3, EWS-FLI1 expression: low (doxycycline-induced shRNA knockdown)

Measured: cell viability (log2)

COc1cc(/C=C/CO)ccc1O
inactive: [1] 0.0482 | [2] 0.111 | [3] 0.0791 | [4] 0.0869

Oc1cc(O)cc(/C=C/c2ccccc2)c1
inactive: [1] 0.0674 | [2] 0.00318 | [3] 0.07 | [4] 0.0614

COc1cc(O)cc(/C=C/c2ccccc2)c1
inactive: [1] 0.0443 | [2] 0.0713 | [3] 0.167 | [4] 0.125

O=c1cc(O)cc(/C=C/c2ccc(O)c(O)c2)o1
inactive: [5] 0.159 | [6] 0.05 | [7] 0.0405 | [8] 0.104

Oc1cc(O)cc(/C=C/c2ccc(O)c(O)c2)c1
inactive: [9] 0.0929 | [10] 0.00184 | [1] 0.117 | [2] 0.0696 | [5] -0.0238 | [6] 0.0864 | [3] 0.0516 | [4] 0.151 | [7] 0.187 | [8] 0.0106 | [12] 0.162
active: [11] -0.42

Oc1ccc(/C=C/c2cc(O)cc(O)c2)cc1
active: [5] -1.5 | [6] -1.81 | [7] -2.99 | [8] -3.07 | [23] -0.23
inactive: [13] 0.0131 | [14] 0.0367 | [1] 0.0839 | [2] 0.0347 | [15] -0.0479 | [16] 0.0776 | [17] 0.0102 | [18] 0.0306 | [3] 0.127 | [4] 0.2 | [19] -0.00513 | [20] 0.017 | [21] -0.0335 | [22] 0.0785 | [24] 0.0525

C=C1CC/C=C(/C)CC[C@@H]2[C@@H]1CC2(C)C
inactive: [1] 0.102 | [2] 0.0257 | [3] 0.165 | [4] 0.118

CC1(C)CC[C@]2(C(=O)O)[C@H](O)C[C@]3(C)C(=CC[C@@H]4[C@@]5(C)CC[C@H](O)C(C)(C)[C@@H]5CC[C@]43C)[C@@H]2C1
inactive: [1] 0.0739 | [2] 0.0342 | [3] 0.0945 | [4] 0.121

CC1(C)C(=O)CCC2(C)C1CC(O)C1(C)C2CCC2(C)C(c3ccoc3)OC(=O)C3OC321 (configuration not stated)
inactive: [1] 0.0271 | [2] -0.0613 | [3] 0.1 | [4] -0.017

NC(N)=NCCSSCCN=C(N)N
inactive: [5] 0.208 | [6] 0.0937 | [7] 0.0577 | [8] 0.063

O=c1cccc2ccc(O)c(O)c2c1O
inactive: [1] 0.0319 | [2] -0.0442 | [3] 0.142 | [4] -0.0155

COc1cc(Cc2cnc(N)nc2N)cc(OC)c1OC
inactive: [1] 0.149 | [2] 0.184 | [3] 0.204 | [4] 0.321
active: [5] -0.215 | [6] -0.0762 | [7] -1.67 | [8] -2.59

COc1ccc(CN2CCN(Cc3cc(OC)c(OC)c(OC)c3)CC2)cc1
inactive: [1] 0.174 | [2] 0.0733 | [3] 0.142 | [4] -0.0868

COc1cc(O)cc(OC)c1OC
inactive: [1] 0.0343 | [2] 0.0156 | [3] 0.173 | [4] 0.0956

COc1ccc(-c2coc3cc(OC)cc(O)c3c2=O)cc1
inactive: [1] 0.0141 | [2] 0.0676 | [3] 0.102 | [4] 0.184

COc1cc(CN2CCN(Cc3ccco3)CC2)cc(OC)c1
inactive: [1] -0.0146 | [2] 0.0935 | [3] 0.0118 | [4] 0.0977

CCCS(=O)(=O)Nc1ccc(F)c(C(=O)c2c[nH]c3ncc(-c4ccc(Cl)cc4)cc23)c1F
active: [23] -0.179
inactive: [13] 0.0151 | [14] 0.0756 | [15] -0.0936 | [16] 0.103 | [17] -0.131 | [18] 0.105 | [19] -0.159 | [20] 0.126 | [21] -0.177 | [22] 0.106 | [24] 0.0931

COc1c(Cl)c(C)c2c(c1Cl)OC(=O)c1c(C)c(Cl)c(O)c(Cl)c1O2
inactive: [1] 0.0361 | [2] 0.0285 | [3] 0.0998 | [4] 0.0885

CN([C@@H](Cc1ccc(OS(=O)(=O)c2cccc3cnccc23)cc1)C(=O)N1CCN(c2ccccc2)CC1)S(=O)(=O)c1cccc2cnccc12
active: [3] -0.171 | [11] -0.315
inactive: [9] 0.267 | [10] 0.00847 | [1] 0.23 | [2] -0.0263 | [5] 0.0748 | [6] 0.07 | [4] 0.0275 | [7] 0.166 | [8] -0.012 | [12] 0.00423

CC1CN(S(=O)(=O)c2cccc3cnccc23)CCN1 (configuration not stated)
inactive: [5] 0.246 | [6] 0.094 | [7] 0.214 | [8] 0.111

COc1ccccc1NC1CC(C)N(C(=O)c2ccc(C)cc2)c2c(C)cccc21 (configuration not stated)
inactive: [1] 0.107 | [2] 0.0693 | [3] 0.128 | [4] 0.111

CCCN(CCC)C(=O)C(CCC(=O)O)NC(=O)c1ccccc1 (configuration not stated)
inactive: [1] 0.188 | [2] 0.0317 | [5] 0.129 | [6] 0.0785 | [3] 0.223 | [4] 0.0771 | [7] 0.121 | [8] 0.115

Nc1ccc(C(=O)NCC(=O)O)cc1
inactive: [1] 0.0323 | [2] 0.126 | [3] 0.15 | [4] 0.151

CC(C)C[C@H](NC(=O)[C@H](CCC(=O)O)NC(=O)CNC(=O)c1ccc(/C=C/C(=O)O)cc1)C(N)=O
inactive: [10] 0.0951 | [1] -0.0717 | [2] 0.0592 | [3] -0.0597 | [4] 0.0308 | [11] -0.00491 | [12] -0.0971
active: [9] -0.138

CC(=O)O[C@@H]1CC2C(C)(C)C(=O)CC[C@]2(C)C2CC[C@]3(C)C(=CC(=O)O[C@H]3c3ccoc3)[C@@]21C (some centres not stated)
inactive: [1] 0.0774 | [2] 0.142 | [3] 0.182 | [4] 0.164

CCCCC(=O)N(Cc1ccc(-c2ccccc2-c2nn[nH]n2)cc1)[C@H](C(=O)O)C(C)C
inactive: [13] 0.0298 | [14] -0.0095 | [15] 0.124 | [16] 0.0801 | [17] 0.0765 | [18] 0.054 | [19] 0.0694 | [20] 0.124 | [21] 0.00201 | [22] 0.078 | [23] 0.137 | [24] 0.104

COc1ccc(/C=C/C(=O)O)cc1OC
inactive: [1] -0.00585 | [2] -0.00138 | [3] 0.164 | [4] 0.0104

CC(C)N1C(=O)C(=Cc2cccs2)SC1=S
inactive: [1] 0.108 | [2] 0.0522 | [3] 0.148 | [4] 0.0877

O=C1CC[C@]23/C=C/C(=O)NCCCCNCCCNC(=O)/C=C/c4ccc(c2c4)O[C@@H]3C1
inactive: [1] 0.0958 | [2] 0.0883 | [3] 0.0986 | [4] 0.157

COc1cc([C@@H]2c3cc4c(cc3[C@@H](O[C@@H]3O[C@@H]5CO[C@@H](c6cccs6)O[C@H]5[C@H](O)[C@H]3O)[C@H]3COC(=O)[C@H]23)OCO4)cc(OC)c1O
inactive: [13] -0.0319 | [14] -0.00588 | [16] -0.0159
active: [1] -0.797 | [2] -0.349 | [15] -0.326 | [17] -0.931 | [18] -0.262 | [3] -1.74 | [4] -0.557 | [19] -1.32 | [20] -0.472 | [21] -2.12 | [22] -0.477 | [23] -3.07 | [24] -0.784

COc1cc([C@@H]2c3cc4c(cc3[C@@H](O[C@@H]3O[C@@H]5CO[C@@H](C)O[C@H]5[C@H](O)[C@H]3O)[C@H]3COC(=O)[C@H]23)OCO4)cc(OC)c1O
inactive: [13] 0.16 | [14] 0.0754 | [1] 0.0215 | [2] 0.0298 | [5] 0.197 | [6] 0.0698 | [15] 0.0781 | [16] 0.0446 | [17] 0.0107 | [18] 0.0985 | [4] 0.00733 | [8] 0.00714 | [20] -0.0251
active: [3] -0.176 | [7] -0.711 | [19] -0.212 | [21] -0.857 | [22] -0.166 | [23] -1.25 | [24] -0.367

CCCC(CC)CCOC(=O)COc1cc(Cl)c(Cl)cc1Cl (configuration not stated)
inactive: [1] 0.0358 | [2] 0.0314 | [3] 0.0377 | [4] 0.068

NCCCC(N)CC(=O)NCC1NC(=O)C(CO)NC(=O)C(N)CNC(=O)C(C2CCN=C(N)N2)NC(=O)/C(=C/NC(N)=O)NC1=O (configuration not stated)
inactive: [1] 0.0914 | [2] 0.117 | [3] 0.124 | [4] 0.0772

CC1=C(C(=O)OCCOc2ccccc2)C(c2coc3ccccc3c2=O)C2=C(CCCC2=O)N1 (configuration not stated)
inactive: [1] 0.0678 | [2] -0.0908 | [3] 0.0965 | [4] 0.143

COc1cc2nc(N3CCN(C(=O)C4=C[C@H]5C=C[C@@H]4CC5)CC3)nc(N)c2cc1OC
inactive: [5] 0.165 | [6] 0.0668 | [7] 0.132 | [8] 0.0728

NCCCCC(N)C(=O)NC(Cc1c[nH]c2ccccc12)C(=O)NC(CCCCN)C(=O)O (configuration not stated)
inactive: [1] 0.0147 | [2] 0.0512 | [3] 0.141 | [4] 0.0544
